From PubChem BioAssay
Calls of active or inactive are those of the source. Unless noted, the rule behind the calls is not given here.

How the values were obtained:
[1] = tested on: Wnt5a (protein binding on small-molecule microarray); test: Wnt5a binders on small-molecule microarray, primary screen, biophysical, 635/667 nm fluorescence (AID 1142); settings: 635 nm fluorescence, higher = more signal;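 note: fluorescence read at 667 nm with signal to noise per printed feature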
[2] = cell viability in Huh7 cells, primary screen, cytotoxicity control for HCV replication inhibitor project, CellTiter-Glo luminescence, basal, 48 h (AID 1143); settings: Huh7 HCV replicon, higher = more signal, called active from +8 up or from −8 down;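 note: Huh7 hepatoma cells carrying a hepatitis C replication reporter with no stimulus; test concentration not given here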
[3] = P. aeruginosa biofilm formation inhibitors, primary screen, PAO1 strain, BacTiter-Glo luminescence, LB-PBS (AID 1144); settings: 12 h, higher = more signal
[4] = CREB reporter modulators without forskolin, primary screen, cell-based, PC12, CRE-LacZ reporter, unstimulated (AID 1145); settings: no forskolin, luminescence, 4.5 h, higher = more signal, called active from +8 up or from −8 down
[5] = CREB reporter modulators under forskolin, primary screen, cell-based, PC12, CRE-LacZ reporter, forskolin-stimulated (AID 1146); settings: luminescence, 4.5 h, higher = more signal, called active from +8 up or from −8 down;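 note: PC12 cells with 6xCRE LacZ reporter stimulated by forskolin 10 µM; beta-galactosidase reporter signal reflecting CREB driven transcription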
[6] = biological target: Streptavidin (Streptomyces avidinii) (UniProt P22629); test: streptavidin binders on small-molecule microarray, primary screen, artefact control for SMM compound annotation, biophysical, 635/667 nm fluorescence (AID 1147); settings: streptavidin binding, higher = more signal;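 note: signal reflects streptavidin binding to arrayed compounds as a control protein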
Sequence of Streptavidin (Streptomyces avidinii) (P22629 whole entry, looked up): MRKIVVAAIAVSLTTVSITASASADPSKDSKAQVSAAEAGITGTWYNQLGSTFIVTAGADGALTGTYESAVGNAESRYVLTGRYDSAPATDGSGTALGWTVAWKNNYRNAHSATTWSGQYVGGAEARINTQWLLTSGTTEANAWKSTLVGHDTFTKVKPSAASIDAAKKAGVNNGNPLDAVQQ

[7] = small-molecule binders of probe aInhba, primary screen, biochemical, small-molecule microarray, 635/667 nm fluorescence (AID 1148); settings: higher = more signal;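 note: score merges 667nm spot fluorescence with signal-to-noise for antibody binding to printed compounds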
Torsin-1A (Homo sapiens) [8] = biological target: Torsin-1A (Homo sapiens) (UniProt O14656); test: torsin A binders from cell lysate, primary screen, small-molecule microarray, wild-type, 635/667 nm (AID 1149); settings: COS7 hTOR1A-WT lysate, 635 nm fluorescence, higher = more signal
Sequence of Torsin-1A (Homo sapiens) (O14656 whole entry, looked up): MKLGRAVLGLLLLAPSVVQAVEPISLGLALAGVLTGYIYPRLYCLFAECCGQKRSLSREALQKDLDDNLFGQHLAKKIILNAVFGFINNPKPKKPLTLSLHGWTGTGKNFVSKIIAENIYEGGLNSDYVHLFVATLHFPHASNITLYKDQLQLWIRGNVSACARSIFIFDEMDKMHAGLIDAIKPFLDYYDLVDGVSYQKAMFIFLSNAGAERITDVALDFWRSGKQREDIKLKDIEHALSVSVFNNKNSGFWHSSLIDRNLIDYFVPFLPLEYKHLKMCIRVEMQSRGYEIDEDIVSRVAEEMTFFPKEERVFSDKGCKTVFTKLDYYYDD

Torsin-1A (Homo sapiens) [9] = biological target: Torsin-1A (Homo sapiens) (UniProt O14656); test: small-molecule binders of mutant TOR1A in lysate, primary screen, cell lysate, small-molecule microarray, COS7 lysate, 635/667 nm fluorescence (AID 1150); settings: COS7 hTOR1A mutant lysate, 635 nm fluorescence, higher = more signal;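 note: score pools 667 nm emission and signal to noise measuring lysate protein binding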
[10] = tested on: Sonic hedgehog protein (Shh); test: small-molecule binders of Shh protein, primary screen, biochemical, small-molecule microarray, 635/667 nm fluorescence (AID 1151); settings: small-molecule microarray binding, 635 nm fluorescence; higher = more signal;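 note: Shh protein binding to compounds spotted on small-molecule microarray slides; score combines spot fluorescence intensity with signal-to-noise across triplicate slides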

Compound | composite z-score [1] | z-score [2] | z-score [3] | z-score [4] | z-score [5] | composite z-score [6] | composite z-score [7] | composite z-score (Torsin-1A (Homo sapiens) [8]) | composite z-score (Torsin-1A (Homo sapiens) [9]) | composite z-score [10]
C=C(CCCC)C(=O)CC[C@H](OC(C)=O)c1ccc(CO)o1 | 0.0631 | -3.11 (inactive) | -0.312 (inactive) | 0.508 (inactive) | -0.79 (inactive) | -0.264 | -0.0427 | -0.423 | 0.794 | 1.99
CC1(C)C(=O)C(c2ccccc2)=C2CN3C(=O)N(CCc4ccccc4)C(=O)C3(Cc3ccccc3)C=C21 (stereo not given) | 0.114 | -1.13 (inactive) | -0.741 (inactive) | 0.576 (inactive) | 0.15 (inactive) | 0.982 | 0.134 | 0.736 | -0.244 | -1.07
C[C@H]1C2[C@H](Cc3ccccc3)NC(=O)[C@]23C(=O)N[C@H](Cc2ccccc2)C(=O)N[C@H](Cc2ccccc2)C(=O)NC/C=C/CCC/C=C/C3[C@@H]2O[C@]12C (stereo not given in full) | 0.127 | -2 (inactive) | 0.612 (inactive) | 1.3 (inactive) | -0.696 (inactive) | -0.224 | -0.149 | 0.299 | 0.225 | 0.843
O=C1OCCC=C[C@H]2OC34C=CCN(CCN5CCOCC5)C(=O)[C@H]3N(CCO)C(=O)[C@@H]4C12 (stereo not given in full) | -0.141 | 0.473 (inactive) | 0.329 (inactive) | -0.358 (inactive) | -0.0338 (inactive) | -0.983 | -0.168 | -0.23 | 0.0141 | 0.731
CC(C)NC(=O)[C@@H]1c2ccccc2C(=O)N(C2CCCCC2)[C@H]1c1ccc(CO)cc1 | 0.242 | -1.17 (inactive) | 0.0353 (inactive) | -0.529 (inactive) | -0.579 (inactive) | -0.148 | 0.152 | 0.13 | -0.28 | 0.0045
COCCCNC(=O)[C@@]1(C)c2ccccc2C(=O)N(Cc2ccccc2)[C@H]1c1ccc(CO)cc1 | -0.811 | -4.52 (inactive) | -0.453 (inactive) | -0.295 (inactive) | -0.463 (inactive) | -0.944 | -0.0963 | -2.72 | 2.16 | 0.182
O=C(CS)NCCCCCCNC(=O)[C@H]1C[C@H]2C(=O)N3CCC[C@H]3C(=O)N2[C@H]1c1ccc(O)cc1 | -0.161 | -0.514 (inactive) | -0.256 (inactive) | 0.675 (inactive) | 0.465 (inactive) | -0.322 | -0.05 | 0.624 | 0.947 | 1.8
COC(=O)C(CC#Cc1ccc2c(c1)[C@]1(C(=O)N2)[C@H](C(=O)N2CCCCCCC2)[C@H]2C(=O)O[C@H](c3ccccc3)[C@H](c3ccccc3)N2[C@@H]1c1ccccc1OCCO)C(=O)OC | 2.44 | -3.54 (inactive) | -0.429 (inactive) | -0.141 (inactive) | -0.81 (inactive) | 4.06 | 2.24 | 3.84 | 3.73 | 2.04
COCCOC(=O)N1C(=O)[C@@]2(c3cc(C#CCCO)ccc31)[C@H](c1ccc(O)cc1)N1[C@H](c3ccccc3)[C@H](c3ccccc3)OC(=O)[C@H]1[C@@H]2C(=O)N1CCCCCCC1 | 0.799 | -0.883 (inactive) | -0.569 (inactive) | 0.568 (inactive) | -0.268 (inactive) | 0.825 | 0.62 | 0.705 | 0.667 | 1.65
CCCNC(=O)[C@@]1(C)c2ccccc2C(=O)N(Cc2cc(F)cc(C(F)(F)F)c2)[C@H]1c1ccc(CO)cc1 | -0.283 | -3.38 (inactive) | -1.09 (inactive) | 0.208 (inactive) | -0.173 (inactive) | -0.767 | -0.175 | -2.08 | 0.779 | 0.011
CC(C)C(CO)N1C(=O)[C@@H]2[C@H]3C(=O)OCC=C[C@H]3OC23C=CCN(c2ccc4ccccc4c2)C(=O)[C@@H]13 (stereo not given in full) | -0.0522 | -0.372 (inactive) | 2.05 (inactive) | 0.732 (inactive) | 0.755 (inactive) | -0.818 | -0.179 | -0.905 | -2.07 | -0.506
C=C(CCCC)/C(=C/C[C@@H](OC(=O)c1ccncc1)c1ccc(CO)o1)c1cc(C(=O)OC)ccc1OC | 0.079 | -0.605 (inactive) | 0.363 (inactive) | 6.18 (inactive) | 4.24 (inactive) | 0.707 | 0.027 | 0.394 | 1.23 | 1.97
C=CCOC(=O)[C@@H]1[C@H]2C(=O)O[C@H](c3ccccc3)[C@H](c3ccccc3)N2[C@H](c2ccc(OCCOC(=O)[C@H]3C[C@H]4C(=O)N[C@@H](CCCC[N+](C)(C)C)C(=O)N4[C@H]3c3cccc(OCCO)c3)cc2)[C@@]12C(=O)Nc1ccc(I)cc12 | 0.662 | -0.693 (inactive) | -0.0854 (inactive) | 0.289 (inactive) | -0.464 (inactive) | 0.128 | 0.115 | 0.559 | 0.327 | 1.89
COC(=O)[C@@]1(Cc2ccccc2)[C@H]2c3cc(C(=O)N(C)C)n(Cc4ccccc4)c3C[C@H]2CN1C(=O)c1ccccc1 | 0.347 | -0.513 (inactive) | 0.0307 (inactive) | 0.776 (inactive) | 1.08 (inactive) | 1.68 | 0.209 | -0.314 | 0.766 | -0.867
CCOC(=O)C[C@H]1[C@H](OC(=O)c2cc3ccccc3oc2=O)[C@@H](NC(=O)c2ccc3ccccc3c2)c2cc(OCCCO)ccc2N1C(=O)c1ccccc1 | 0.406 | -3.04 (inactive) | 1.4 (inactive) | 9.27 (active) | 0.368 (inactive) | 0.976 | -0.0405 | 1.14 | 1.11 | 1.54
O=C1O[C@@H](c2ccccc2)[C@@H](c2ccccc2)N2[C@@H](c3ccc(O)cc3)[C@]3(C(=O)Nc4ccc(C#CCCO)cc43)[C@@H](C(=O)O)[C@H]12 | 0.13 | 0.457 (inactive) | -0.682 (inactive) | 0.0921 (inactive) | -0.31 (inactive) | 1.47 | 1.47 | 0.0458 | -0.0978 | -0.3
CCCC[C@H]1OB(O)C[C@H]2C1=C(C)Cn1c(=O)n(-c3ccccc3)c(=O)n12 | 0.0677 | 0.007 (inactive) | -0.444 (inactive) | 0.222 (inactive) | -0.251 (inactive) | -0.124 | 0.0301 | 0.363 | -0.0931 | 0.759
COC(=O)[C@@]1(Cc2ccc(OC)cc2)[C@H]2c3cc(C(=O)N(C)C)n(Cc4ccc(OC)c(OC)c4)c3C[C@H]2CN1C(=O)c1ccccc1 | 0.171 | -2.97 (inactive) | 0.437 (inactive) | 0.583 (inactive) | 0.292 (inactive) | 1.67 | 0.55 | 0.258 | 1.17 | -0.521
C=CCC(OC(C)=O)[C@@H]1[C@@H](N(Cc2ccc(-c3cccc(C(F)(F)F)c3)o2)C(=O)Cc2ccc(OC)cc2)c2cc(OCCCO)ccc2N1C(=O)Cc1ccc(OC)cc1 (stereo not given in full) | -0.294 | -3.06 (inactive) | -1.7 (inactive) | 0.484 (inactive) | 0.609 (inactive) | -1.01 | -0.154 | -2.51 | -1.2 | 0.514
O=C(NCc1ccccc1)[C@@H]1c2ccccc2C(=O)N(C2CCCCC2)[C@H]1c1ccc(CO)cc1 | 0.191 | -1.08 (inactive) | 0.583 (inactive) | 0.234 (inactive) | 0.174 (inactive) | -0.395 | -0.352 | 0.113 | 1.11 | 1.4
